Results as given in the supplement of paper PMC10077471.
Over roughly 1,900 compounds, “excess over highest single agent (ExcessHSA) synergy score, 6x6 matrix” has its median near -83; the lowest 2% begin near -370. Many of the other results were omitted from the sample, so the lowest values are more common in it than they were.

System: NCI-H446
Test: excess over highest single agent (ExcessHSA) synergy score, 6x6 matrix; higher = less synergy (more negative = stronger synergy)
Conditions: 72 h; CellTiter-Glo viability

| Structure (SMILES) | excess over highest single agent |
| --- | --- |
| CC/C=C\CC1C(=O)CCC1CC(=O)OC (configuration not stated) + Cc1sc2c(c1C)C(c1ccc(Cl)cc1)=N[C@@H](CC(=O)OC(C)(C)C)c1nnc(C)n1-2 [NCGC00250412-19] | 223 |
| COc1ccc2c(c1OC)CN1CCc3cc4c(cc3C1C2)OCO4 (configuration not stated) + Cc1sc2c(c1C)C(c1ccc(Cl)cc1)=N[C@@H](CC(=O)OC(C)(C)C)c1nnc(C)n1-2 [NCGC00250412-19] | -109 |
| Cc1ccc2c(c1)c1c(n2CCc2ccc(C)nc2)CCN(C)C1 + Cc1sc2c(c1C)C(c1ccc(Cl)cc1)=N[C@@H](CC(=O)OC(C)(C)C)c1nnc(C)n1-2 [NCGC00250412-19] | -121 |
| NC(=O)Nc1cc(-c2ccc(CN3CCOCC3)cc2)sc1C(N)=O + Cc1sc2c(c1C)C(c1ccc(Cl)cc1)=N[C@@H](CC(=O)OC(C)(C)C)c1nnc(C)n1-2 [NCGC00250412-19] | -229 |
| O=C(N[C@@H](COc1ccc2[nH]c(=O)[nH]c2c1)c1ccccc1)c1cccn(Cc2ccc(F)c(F)c2)c1=O + Cc1sc2c(c1C)C(c1ccc(Cl)cc1)=N[C@@H](CC(=O)OC(C)(C)C)c1nnc(C)n1-2 [NCGC00250412-19] | -158 |
| COc1cc2ncnc(Nc3cc(Br)c(O)c(Br)c3)c2cc1OC + Cc1sc2c(c1C)C(c1ccc(Cl)cc1)=N[C@@H](CC(=O)OC(C)(C)C)c1nnc(C)n1-2 [NCGC00250412-19] | -207 |
| Cc1cc(CN2CCN(c3c(Br)cnc4nc(-c5ccc(N6CCN(C)CC6)cc5)[nH]c34)CC2)no1 + Cc1sc2c(c1C)C(c1ccc(Cl)cc1)=N[C@@H](CC(=O)OC(C)(C)C)c1nnc(C)n1-2 [NCGC00250412-19] | -107 |
| Cc1cccc(-c2[nH]c(C(C)(C)C)nc2-c2ccc3c(c2)OCO3)n1 + Cc1sc2c(c1C)C(c1ccc(Cl)cc1)=N[C@@H](CC(=O)OC(C)(C)C)c1nnc(C)n1-2 [NCGC00250412-19] | -84.7 |
| CC(C)(O)CC(=O)NCCn1ccc2ncnc(Nc3ccc(Oc4cccc(C(F)(F)F)c4)c(Cl)c3)c21 + Cc1sc2c(c1C)C(c1ccc(Cl)cc1)=N[C@@H](CC(=O)OC(C)(C)C)c1nnc(C)n1-2 [NCGC00250412-19] | 16.5 |
| COc1cc2c(cc1OC)CN(CCc1ccc(NC(=O)c3cc(OC)c(OC)cc3NC(=O)c3cnc4ccccc4c3)cc1)CC2 + Cc1sc2c(c1C)C(c1ccc(Cl)cc1)=N[C@@H](CC(=O)OC(C)(C)C)c1nnc(C)n1-2 [NCGC00250412-19] | 50.9 |
| CCc1c2c(nc3ccc(O)cc13)-c1cc3c(c(=O)n1C2)COC(=O)[C@]3(O)CC + Cc1sc2c(c1C)C(c1ccc(Cl)cc1)=N[C@@H](CC(=O)OC(C)(C)C)c1nnc(C)n1-2 [NCGC00250412-19] | -327 |
| CN(C1CCc2c(c3ccccc3n2CC(=O)O)C1)S(=O)(=O)c1ccc(F)cc1 (configuration not stated) + Cc1sc2c(c1C)C(c1ccc(Cl)cc1)=N[C@@H](CC(=O)OC(C)(C)C)c1nnc(C)n1-2 [NCGC00250412-19] | -115 |
| CC[C@@]1(O)C(=O)OCc2c1cc1n(c2=O)Cc2cc3ccccc3nc2-1 + Cc1sc2c(c1C)C(c1ccc(Cl)cc1)=N[C@@H](CC(=O)OC(C)(C)C)c1nnc(C)n1-2 [NCGC00250412-19] | -249 |
| COc1cc2c(cc1OC)[C@@H]1Cc3ccc(OC)c(OC)c3CN1CC2 + Cc1sc2c(c1C)C(c1ccc(Cl)cc1)=N[C@@H](CC(=O)OC(C)(C)C)c1nnc(C)n1-2 [NCGC00250412-19] | -95.9 |
| Cc1cccc(Nc2nc(N[C@@H]3CCCC[C@@H]3N)ncc2C(N)=O)c1 + Cc1sc2c(c1C)C(c1ccc(Cl)cc1)=N[C@@H](CC(=O)OC(C)(C)C)c1nnc(C)n1-2 [NCGC00250412-19] | -24 |
| CC(=O)N(C)C1(c2ccccc2)CCN(CCC[C@]2(c3ccc(Cl)c(Cl)c3)CCCN(C(=O)c3ccccc3)C2)CC1 + Cc1sc2c(c1C)C(c1ccc(Cl)cc1)=N[C@@H](CC(=O)OC(C)(C)C)c1nnc(C)n1-2 [NCGC00250412-19] | -142 |
| CCOC(CN1C(=O)[C@](CC(=O)Nc2ccc(C)cc2)(NC(=O)Nc2ccc(C)cc2)c2ccccc21)OCC + Cc1sc2c(c1C)C(c1ccc(Cl)cc1)=N[C@@H](CC(=O)OC(C)(C)C)c1nnc(C)n1-2 [NCGC00250412-19] | -94.2 |
| COC[C@H]1OC(=O)c2coc3c2[C@@]1(C)C1=C(C3=O)[C@@H]2CCC(=O)[C@@]2(C)C[C@H]1OC(C)=O + Cc1sc2c(c1C)C(c1ccc(Cl)cc1)=N[C@@H](CC(=O)OC(C)(C)C)c1nnc(C)n1-2 [NCGC00250412-19] | -484 |
| OC1CCC(Nc2ncc3nc(Nc4c(F)cc(F)cc4F)n([C@@H]4CCOC4)c3n2)CC1 (some centres not stated) + Cc1sc2c(c1C)C(c1ccc(Cl)cc1)=N[C@@H](CC(=O)OC(C)(C)C)c1nnc(C)n1-2 [NCGC00250412-19] | 17.3 |

| Structure (SMILES) | excess over highest single agent |
| --- | --- |
| CC(C)(C)OC(=O)Nc1ccc(-c2cc(C(=O)NCCCCCCC(=O)NO)no2)cc1 + Cc1sc2c(c1C)C(c1ccc(Cl)cc1)=N[C@@H](CC(=O)OC(C)(C)C)c1nnc(C)n1-2 [NCGC00250412-19] | -161 |
| Cn1cnc(-c2cc3nccc(Oc4ccc(NC(=S)NC(=O)Cc5ccccc5)cc4F)c3s2)c1 + Cc1sc2c(c1C)C(c1ccc(Cl)cc1)=N[C@@H](CC(=O)OC(C)(C)C)c1nnc(C)n1-2 [NCGC00250412-19] | -36.3 |
| CCNC(=O)c1noc(-c2cc(C(C)C)c(O)cc2O)c1-c1ccc(CN2CCOCC2)cc1 + Cc1sc2c(c1C)C(c1ccc(Cl)cc1)=N[C@@H](CC(=O)OC(C)(C)C)c1nnc(C)n1-2 [NCGC00250412-19] | -382 |
| CCc1c2c(nc3ccc(OC(=O)N4CCC(N5CCCCC5)CC4)cc13)-c1cc3c(c(=O)n1C2)COC(=O)[C@]3(O)CC + Cc1sc2c(c1C)C(c1ccc(Cl)cc1)=N[C@@H](CC(=O)OC(C)(C)C)c1nnc(C)n1-2 [NCGC00250412-19] | -249 |
| CCC(=O)N[C@H]1CC[C@H](C(=O)N(C)c2ccc(-c3nc4ccccc4o3)cc2)C1 + Cc1sc2c(c1C)C(c1ccc(Cl)cc1)=N[C@@H](CC(=O)OC(C)(C)C)c1nnc(C)n1-2 [NCGC00250412-19] | -57 |
| CC(C)c1cc(C(=O)N2Cc3ccc(CN4CCN(C)CC4)cc3C2)c(O)cc1O + Cc1sc2c(c1C)C(c1ccc(Cl)cc1)=N[C@@H](CC(=O)OC(C)(C)C)c1nnc(C)n1-2 [NCGC00250412-19] | -247 |
| O=C(O)[C@H]1O[C@@H](Oc2cc3oc(-c4ccccc4)cc(=O)c3c(O)c2O)[C@H](O)[C@@H](O)[C@@H]1O + Cc1sc2c(c1C)C(c1ccc(Cl)cc1)=N[C@@H](CC(=O)OC(C)(C)C)c1nnc(C)n1-2 [NCGC00250412-19] | -92.6 |
| C=C1/C(=C\C=C2/CCC[C@]3(C)[C@@H]([C@H](C)/C=C/C=C/C(O)(CC)CC)CC[C@@H]23)C[C@@H](O)C[C@@H]1O + Cc1sc2c(c1C)C(c1ccc(Cl)cc1)=N[C@@H](CC(=O)OC(C)(C)C)c1nnc(C)n1-2 [NCGC00250412-19] | 84.4 |
| CC[C@H](CC#N)OC(=O)N[C@@H](C)c1cccc(NC(=O)Nc2ccc(-c3cnco3)c(OC)c2)c1 + Cc1sc2c(c1C)C(c1ccc(Cl)cc1)=N[C@@H](CC(=O)OC(C)(C)C)c1nnc(C)n1-2 [NCGC00250412-19] | -174 |
| CC(C)[C@H](C(=O)Nc1ccc(C(=O)NO)cc1)c1ccccc1 + Cc1sc2c(c1C)C(c1ccc(Cl)cc1)=N[C@@H](CC(=O)OC(C)(C)C)c1nnc(C)n1-2 [NCGC00250412-19] | -112 |
| COc1ccc2cc1Oc1ccc(cc1)C[C@H]1c3cc(c(OC)cc3CCN1C)Oc1c(OC)c(OC)cc3c1[C@H](C2)N(C)CC3 + Cc1sc2c(c1C)C(c1ccc(Cl)cc1)=N[C@@H](CC(=O)OC(C)(C)C)c1nnc(C)n1-2 [NCGC00250412-19] | -432 |
| CN1CCN(Cc2ccc(NC(=O)Nc3ccc(Oc4cc(NC(=O)C5CC5)ncn4)cc3)cc2C(F)(F)F)CC1 + Cc1sc2c(c1C)C(c1ccc(Cl)cc1)=N[C@@H](CC(=O)OC(C)(C)C)c1nnc(C)n1-2 [NCGC00250412-19] | -34.2 |
| C#Cc1cccc(Nc2ncnc3cc(OCCOC)c(OCCO)cc23)c1 + Cc1sc2c(c1C)C(c1ccc(Cl)cc1)=N[C@@H](CC(=O)OC(C)(C)C)c1nnc(C)n1-2 [NCGC00250412-19] | -46.8 |
| CC[C@@]1(O)C(=O)OCc2c1cc1n(c2=O)Cc2cc3cc(O)ccc3nc2-1 + Cc1sc2c(c1C)C(c1ccc(Cl)cc1)=N[C@@H](CC(=O)OC(C)(C)C)c1nnc(C)n1-2 [NCGC00250412-19] | -416 |
| CC[C@@]1(O)C(=O)OCc2c1cc1n(c2=O)Cc2cc3c(CN(C)C)c(O)ccc3nc2-1 + Cc1sc2c(c1C)C(c1ccc(Cl)cc1)=N[C@@H](CC(=O)OC(C)(C)C)c1nnc(C)n1-2 [NCGC00250412-19] | -475 |
| CN(C)c1ccc(-c2nc3ncc(Cl)c(N4CCN(CC(=O)Nc5nccs5)CC4)c3[nH]2)cc1 + Cc1sc2c(c1C)C(c1ccc(Cl)cc1)=N[C@@H](CC(=O)OC(C)(C)C)c1nnc(C)n1-2 [NCGC00250412-19] | -382 |
| CCN1CCC(n2cc(CNc3cc(Cl)c4ncc(C#N)c(Nc5ccc(F)c(Cl)c5)c4c3)nn2)CC1 + Cc1sc2c(c1C)C(c1ccc(Cl)cc1)=N[C@@H](CC(=O)OC(C)(C)C)c1nnc(C)n1-2 [NCGC00250412-19] | 44.4 |
| COCC1OC(=O)c2coc3c2C1(C)C1=C(C3=O)C2CCC(O)C2(C)CC1OC(C)=O (configuration not stated) + Cc1sc2c(c1C)C(c1ccc(Cl)cc1)=N[C@@H](CC(=O)OC(C)(C)C)c1nnc(C)n1-2 [NCGC00250412-19] | -423 |
